The record followed here is the antibiotic and cytotoxicity screens of Wong et al. (2023).

Hit rate of the full screen: of about 39,000 compounds, about 3,300 (8.5%) were called active. The list comes from a sample in which actives are over-represented; it also holds similar structures and randomly drawn compounds.

In the experiment the test system is HepG2. The experiment can be described thus: cytotoxicity call (relative viability < 0.9). To be noted: 10 µM.
Turning to `C[C@H](CO)N1C[C@H](C)[C@@H](CN(C)C(=O)Nc2ccc3c(c2)OCO3)OCCCC[C@H](C)Oc2ccc(NC(=O)c3ccccc3)cc2C1=O`, the cytotoxicity call is “inactive”.

On to `C[C@H](CO)N1C[C@H](C)[C@@H](CN(C)Cc2ccc(Oc3ccccc3)cc2)Oc2c(NC(=O)CCCCCC(=O)Nc3ccccc3N)cccc2C1=O`, for which the cytotoxicity call was “inactive”.

Turning to `COc1ccc(S(=O)(=O)N[C@H]2CC[C@H](CC(=O)N3CCN(c4ccccc4)CC3)O[C@@H]2CO)cc1`, the cytotoxicity call was “inactive”.

Consider `CC(C)(C)OC(=O)C[C@H]1CC=CC[C@H](CC(=O)NCCO)C(=O)N[C@H](Cc2ccccc2)COC1=O`, for which the cytotoxicity call was “inactive”.

As to `CCCCCS(=O)(=O)CCCCCCCCCCn1c(-c2ccc(O)cc2)c(C)c2cc(O)ccc21`, the cytotoxicity call is “active”.

In the case of `CC(C)NC(=O)Nc1ccc2c(c1)C(=O)N([C@H](C)CO)C[C@@H](C)[C@@H](CN(C)C(=O)Nc1ccc(C(F)(F)F)cc1)OCCCC[C@@H](C)O2`, the cytotoxicity call is “active”.

Regarding `C[C@@H]1CN([C@H](C)CO)C(=O)c2cccc(NC(=O)c3ccncc3)c2O[C@H]1CN(C)S(=O)(=O)c1cccs1`, the cytotoxicity call was “inactive”.

With `Cc1ccc(S(=O)(=O)Nc2ccc3c(c2)CC(=O)N([C@@H](C)CO)C[C@H](C)[C@@H](CN(C)Cc2ccncc2)O3)cc1`, the cytotoxicity call is “inactive”.

On to `Cc1ccc(-c2cnc3c(c2)C(=O)N([C@H](C)CO)C[C@H](C)[C@@H](CN(C)C(=O)Cc2cccnc2)O3)cc1`, for which the cytotoxicity call is “inactive”.

For `C[C@@H]1CCCCO[C@@H](CN(C)Cc2ccccc2)[C@@H](C)CN([C@H](C)CO)C(=O)c2cc(NC(=O)Nc3ccc(F)cc3)ccc2O1`, the cytotoxicity call was “inactive”.

Regarding `C[C@H]1CCCCO[C@H](CN(C)S(=O)(=O)c2ccccc2)[C@@H](C)CN([C@@H](C)CO)C(=O)c2cc(NC(=O)C3CCCCC3)ccc2O1`, the cytotoxicity call was “inactive”.

In the case of `COCC(=O)N(C)C[C@H]1Oc2cc(C#Cc3ccccc3)ccc2S(=O)(=O)N([C@H](C)CO)C[C@H]1C`, the cytotoxicity call is “inactive”.

As to `C[C@@H]1CCCCO[C@H](CN(C)CC2CCCCC2)[C@H](C)CN([C@H](C)CO)C(=O)c2cc(NC(=O)Nc3ccc4c(c3)OCO4)ccc2O1`, the cytotoxicity call was “inactive”.

On to `CN(Cc1ccc(/C=C/C(=O)Nc2ccc(-c3ccccc3)cc2N)cc1)CC12CC3CC(CC(C3)C1)C2`, for which the cytotoxicity call is “active”.

Consider `Cc1ccc(S(=O)(=O)N2C[C@@H](O)COC[C@H]3O[C@@H](CC(=O)NCc4ccc(Cl)c(Cl)c4)CC[C@@H]32)cc1`, for which the cytotoxicity call is “inactive”.

For the molecule `COc1ccc(C#Cc2cnc3c(c2)C(=O)N([C@@H](C)CO)C[C@H](C)[C@H](CN(C)C(=O)CC2CC2)O3)cc1`, the cytotoxicity call was “inactive”.

Consider `C[C@@H]1CCCCO[C@@H](CN(C)CC2CCCCC2)[C@H](C)CN([C@H](C)CO)C(=O)c2cc(NS(=O)(=O)c3ccc(Cl)cc3)ccc2O1`, for which the cytotoxicity call was “active”.

Consider `C[C@H]1CN([C@@H](C)CO)C(=O)Cc2cc(NC(=O)Cc3ccccc3)ccc2O[C@H]1CN(C)Cc1ccc(-c2ccccc2)cc1`, for which the cytotoxicity call was “active”.

Turning to `COc1ccc(S(=O)(=O)N(C)C[C@@H]2Oc3cc(Br)ccc3S(=O)(=O)N([C@H](C)CO)C[C@@H]2C)cc1`, the cytotoxicity call was “inactive”.

Regarding `N[C@@H](Cc1ccc2nonc2c1)C(=O)O`, the cytotoxicity call was “inactive”.

Consider `COc1cccc(S(=O)(=O)N[C@H]2CC[C@@H](CC(=O)NC3CCC3)O[C@@H]2CO)c1`, for which the cytotoxicity call was “inactive”.

Turning to `N=C(N)SCCN`, the cytotoxicity call was “inactive”.

Take `C[C@@H]1CN([C@H](C)CO)C(=O)Cc2cc(NC(=O)Nc3ccc(F)cc3)ccc2O[C@@H]1CN(C)Cc1ccc(-c2ccccc2)cc1`: the cytotoxicity call is “inactive”.

Turning to `COc1ccc([Si](C)(C)[C@H]2[C@H](CCO)O[C@@]3(C(=O)N(Cc4ccc(N5C(=O)c6cccc7cccc5c67)cc4)c4ccccc43)[C@@H]2C)cc1`, the cytotoxicity call is “active”.

For the molecule `C[C@H](CO)N1C[C@H](C)[C@@H](CN(C)Cc2ccc3c(c2)OCCN3C)OCc2ccccc2-c2c(n(C)c3ccccc23)C1=O`, the cytotoxicity call is “inactive”.

With `C[C@@H]1CN([C@H](C)CO)S(=O)(=O)c2ccc(C#Cc3ccc(F)cc3)cc2O[C@H]1CN(C)C(=O)CN(C)C`, the cytotoxicity call is “active”.

On to `Cn1cnc(CCNC(=O)C[C@H]2CC[C@@H]3[C@H](COC[C@H](O)CN3C(=O)Nc3ccc(Cl)cc3)O2)c1`, for which the cytotoxicity call was “active”.

For the molecule `COc1ccc(NC(=O)Nc2ccc3c(c2)CC(=O)N([C@H](C)CO)C[C@H](C)[C@H](CN(C)CC2CCCCC2)O3)cc1`, the cytotoxicity call is “inactive”.

As to `C[C@@H]1CN([C@H](C)CO)C(=O)Cc2cc(NC(=O)c3ccncc3)ccc2O[C@H]1CN(C)Cc1ccc(Oc2ccccc2)cc1`, the cytotoxicity call was “inactive”.

Consider `COc1ccc(NC(=O)Nc2ccc3c(c2)C(=O)N([C@H](C)CO)C[C@@H](C)[C@H](CN(C)Cc2ccc(Oc4ccccc4)cc2)O3)cc1`, for which the cytotoxicity call is “inactive”.

Consider `C[C@H](CO)N1C[C@H](C)[C@@H](CN(C)Cc2ccc(Cl)c(Cl)c2)Oc2c(NC(=O)NC3CCCCC3)cccc2C1=O`, for which the cytotoxicity call is “inactive”.

`CC(=O)Oc1ccccc1C(=O)Nc1ncc([N+](=O)[O-])s1`: the cytotoxicity call is “active”.

For `C[C@H](NC(=O)N(C)C[C@@H]1OCc2ccccc2-c2ccccc2C(=O)N([C@H](C)CO)C[C@@H]1C)c1ccccc1`, the cytotoxicity call is “inactive”.

As for `C[C@@H]1CN([C@@H](C)CO)C(=O)c2cccc(NC(=O)c3nc4ccccc4s3)c2O[C@@H]1CN(C)Cc1ccc(Oc2ccccc2)cc1`, the cytotoxicity call is “inactive”.

As to `C[C@@H]1CN([C@@H](C)CO)C(=O)c2cc(NC(=O)c3ccccc3)ccc2O[C@@H](C)CCCCO[C@H]1CN(C)Cc1ccccc1`, the cytotoxicity call is “inactive”.

Consider `CCN([NH2+][O-])c1ccc(O)c(O)c1`, for which the cytotoxicity call was “inactive”.

Regarding `Cc1ccc(C(C)C)c(O)c1`, the cytotoxicity call is “inactive”.

In the case of `Cc1noc(C)c1NC(=O)Nc1ccc2c(c1)C(=O)N([C@H](C)CO)C[C@H](C)[C@H](CN(C)S(=O)(=O)c1cn(C)cn1)O2`, the cytotoxicity call was “inactive”.

For the molecule `O=C(N[C@H](c1ccc(F)cc1)c1ccc2ccccc2n1)C1CCN(Cc2cccc(C(F)(F)F)c2)CC1`, the cytotoxicity call was “active”.

`C[C@@H]1CCCCO[C@H](CN(C)S(=O)(=O)c2ccccc2)[C@H](C)CN([C@@H](C)CO)C(=O)c2cc(NS(=O)(=O)c3ccc(Cl)cc3)ccc2O1`: the cytotoxicity call is “inactive”.

Turning to `O=C(C[C@@H]1C[C@@H]2c3cc(NC(=O)NC4CCCC4)ccc3O[C@@H]2[C@@H](CO)O1)NCc1ccc(-c2ccccc2)cc1`, the cytotoxicity call is “inactive”.

Turning to `C[C@@H]1CN([C@H](C)CO)C(=O)c2cc(NC(=O)Nc3ccc(C(F)(F)F)cc3)ccc2O[C@@H](C)CCCCO[C@@H]1CN(C)S(=O)(=O)c1cn(C)cn1`, the cytotoxicity call was “inactive”.

Take `C=C1SC(Nc2c(C)cccc2C)=NC12CCCCC2`: the cytotoxicity call is “active”.

For the molecule `C[C@@H]1CN([C@@H](C)CO)C(=O)c2cccc(NC(=O)C3CCCCC3)c2O[C@H]1CN(C)Cc1ccc(Oc2ccccc2)cc1`, the cytotoxicity call was “inactive”.

Turning to `CCC(=O)N1Cc2cc(C(=O)Nc3nccs3)nc(-c3cccc(-c4ccccc4OC)c3)c2[C@H]1CCO`, the cytotoxicity call is “inactive”.

`CN1CCC(OC(c2ccccc2)c2ccccc2)CC1.Cl`: the cytotoxicity call was “inactive”.

Take `C[C@@H]1CCCCO[C@H](CN(C)CC2CCCCC2)[C@H](C)CN([C@@H](C)CO)C(=O)c2cc(NS(=O)(=O)c3ccc(Cl)cc3)ccc2O1`: the cytotoxicity call was “active”.

Regarding `O=C(C1=C[C@H](c2csc3ccccc23)C[C@H](OCc2ccc(CO)cc2)O1)N1CCN(Cc2ccc3c(c2)OCO3)CC1`, the cytotoxicity call was “inactive”.

`OCC1OC(OCCc2ccc(O)cc2)C(O)C(O)C1O` (stereo unspecified): the cytotoxicity call is “inactive”.

On to `C[C@@H]1CN([C@@H](C)CO)C(=O)c2cc(NC(=O)Nc3ccccc3)ccc2O[C@@H](C)CCCCO[C@H]1CN(C)Cc1ccccc1`, for which the cytotoxicity call was “inactive”.

In the case of `COc1ccc2c3c([nH]c2c1)[C@H](CO)N(C[C@]13CCN(CC1)Cc1cc(ccc1F)F)C(=O)Nc1ccc(cc1)F`, the cytotoxicity call is “inactive”.

As for `C[C@H](CO)N1C[C@H](C)[C@@H](CN(C)C(=O)Nc2ccccc2)Oc2ccc(NC(=O)CCCCCC(=O)Nc3ccccc3N)cc2CC1=O`, the cytotoxicity call was “inactive”.

In the case of `C[C@@H]1CN([C@@H](C)CO)C(=O)c2cc(NC(=O)CCN3CCOCC3)ccc2O[C@H]1CN(C)S(C)(=O)=O`, the cytotoxicity call is “inactive”.

`C[C@@H]1CN([C@H](C)CO)C(=O)Cc2cc(NC(=O)Cn3cnnn3)ccc2O[C@@H]1CN(C)S(=O)(=O)c1cn(C)cn1`: the cytotoxicity call is “inactive”.

Regarding `CCCCC(=O)OC1CCC2C3CCc4cc(O)ccc4C3CCC12C` (stereo unspecified), the cytotoxicity call was “inactive”.

Take `C[C@H]1CN([C@@H](C)CO)C(=O)c2cc(NC(=O)Nc3ccc(F)cc3)ccc2O[C@@H]1CN(C)CC1CCCCC1`: the cytotoxicity call was “active”.
